Screening results from PubChem BioAssay.
Shown is part of a subset that was picked to be rich in hits.
Pf Dd2 inh: Plasmodium falciparum Dd2 growth inhibition; P. falciparum Dd2 growth, SYBR Green, 72 h; Potency, µM (top dose mostly 28.9 µM), actives largely listed as inhibitors; 4.3% of 120,000 active; AID 1347417; active = well fitted inhibition curve with a large enough effect; also: nearly all actives have a fitted effect of over 65% in size
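Infected erythrocytes (Dd2, 0.3% parasitemia, 2.5% hematocrit final) are added to compound in RPMI-1640/Albumax II medium, grown 72 h at 37C in low oxygen, then lysed with saponin/Triton-X containing SYBR Green and read by fluorescence.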
Of the large screens only hits and unclear results are named; the others gave an inactive call.

C=CCn1c(-c2ccc(F)cc2)cn2cc(C(=O)N(C)CCO)nc2c1=O	none
CCCN1CCNc2cc(Nc3ccccc3)ncc2C1	Pf Dd2 inh 8.91µM
C=CCN1CCN(C(=O)CCc2nc(C3CCCN3C(=O)NCC)no2)CC1 (configuration not stated)	none
CCc1nn(-c2ccc(OC)cc2)c(Oc2ccccc2F)c1CCC(=O)NCCOC	none
Cc1ccc(C(=O)N2C[C@@H](Oc3cccnc3)C[C@H]2C(N)=O)s1	none
c1ccc([C@@H]2C[C@H]2c2nc(C3CCOCC3)n[nH]2)cc1	none
Cc1cnc(C(=O)N2C[C@@H](Oc3cccnc3)C[C@H]2C(=O)N2CCCC2)cn1	none
O=C(c1ccc(Cl)cc1)N1CC2(CCN(C3CCCCC3)C2)Cc2ccccc21 (configuration not stated)	Pf Dd2 inh 10µM
O=C1CCN(S(=O)(=O)c2ccccc2)CCCN(Cc2ccccn2)CCN1	none
COc1ccc(N2CC(C(=O)N3CCN(c4ncccn4)CC3)NC2=O)cc1 (configuration not stated)	none
O=C(c1cccc(Br)c1)N1CCN(c2cc(-c3cccs3)[nH]n2)CC1	none
COc1ncccc1-c1csc(CN2CCCC(C)(NC(C)=O)C2)c1 (configuration not stated)	none
CCc1ccc(S(=O)(=O)N2CCN(C3CCN(Cc4cccnc4)C3=O)CC2)cc1 (configuration not stated)	none
COc1cccc(-c2nn(C)c3sc(C(=O)NCc4cc(OC)ccc4OC)cc23)c1	none
NCCCC(=O)N1CCC2(CC1)CN(C(=O)Cc1ccccc1)CCO2	none
COc1cc(-c2noc(CN3CCN(c4cccc(Cl)c4)CC3)n2)cc(OC)c1OC	none
COc1cc2c(cc1OC)C(CNC(=O)c1ccco1)N(C(=O)Nc1cccc(F)c1)CC2 (configuration not stated)	none
CC(=O)Nc1ccc(-c2ccc(=O)n3c2[C@@H]2C[C@@H](CN(S(=O)(=O)c4cccs4)C2)C3)cc1	none
O=C1NC2(CCN(Cc3ccccc3)C2)Oc2ccccc21 (configuration not stated)	none
COc1ccc(NC(=O)Cn2cc(S(=O)(=O)N3CCN(c4ccccc4F)CC3)c3ccccc3c2=O)cc1Cl	Pf Dd2 inh 13µM
CCc1nc2ccc(C(=O)NCc3ccc(N(C)C)cc3)cc2nc1CC	Pf Dd2 inh 3.5µM
COCC(=O)N[C@@H]1CN(Cc2cccc(OC)n2)CC[C@@H]1CO	none
c1cnc2nc(C3CCCN3)[nH]c2c1 (configuration not stated)	none
O=C(Cc1ccccc1Cl)N1CCN(c2cc(-c3cccs3)[nH]n2)CC1	none
Cc1noc(C)c1CC(=O)N1[C@H]2CC[C@@H]1c1cnc(-c3ccc(F)cc3)nc1C2	none
Cc1ccccc1[C@H]1C[C@@H](O)[C@@H](O)[C@@H]1NC(=O)c1cccnc1	none
COCCN1C(=O)c2ccccc2C(C(=O)Nc2cccc(C)n2)C12CCCCC2 (configuration not stated)	none
O=C1NCCCCCCN(C(=O)c2ccco2)[C@H]2C[C@H](c3nc(Cc4ccccc4)no3)C[C@@H]12	Pf Dd2 inh 7.94µM
Cc1cc(CN2CCC3(C2)C(=O)N(Cc2ccccc2)c2ccccc23)no1 (configuration not stated)	none
COC(=O)C1=C(C)N=C2SC=C(CC(=O)NCC3CCCO3)N2C1c1ccc(C)cc1C (configuration not stated)	none
CN1CCN(c2nc3c(c(=O)[nH]2)CCN(Cc2cccc(Br)c2)CC3)CC1	none
CCOc1cc(-c2noc(-c3ncn4c3COC(c3ccc(OC)cc3)C4)n2)ccc1OC (configuration not stated)	Pf Dd2 inh 2.51µM
Cc1ccc(S(=O)(=O)c2nc(-c3ccco3)oc2SCC(C)C)cc1	none
Cc1cc(-c2cc3[nH]ccc3c(C(=O)NCc3c(C)cc(C)[nH]c3=O)n2)ccn1	none
CC(=O)N1CCN(C(=O)c2c(C)oc3c2CN(Cc2ccc(F)cc2)CC3)CC1	none
O=C1NC2(CCCN(Cc3ccccc3)C2)Oc2ccccc21 (configuration not stated)	Pf Dd2 inh 12.6µM
CN(CC1CCOC1)S(=O)(=O)c1ccc(F)cc1 (configuration not stated)	none
COc1ccc(C(=O)N2CCn3c(nnc3[C@@H]3C[C@@H](O)CN3C(C)C)C2)c(OC)c1	none
Cc1cc(C)n(CC(=O)N[C@@H]2CN(Cc3ccccc3)C[C@H]2CN(C)C)c(=O)n1	none
COCCC1(CO)CCCN(CC(=O)NCc2ccccn2)C1 (configuration not stated)	none
Cc1c(Cl)cccc1NC(=O)c1ccc(C(=O)Nc2cccc(Cl)c2C)cc1	none
C=CCN1CCN(C(=O)c2nnn3cc(-c4ccccc4)[nH]c(=O)c23)CC1	none
COc1ccc(CCC(=O)N2[C@H]3CC[C@@H]2c2cnc(-c4ccccc4)nc2C3)cc1	none
Cc1oc2ccc(O)c(CN(C)Cc3ccccc3)c2c1C(=O)Nc1cccc(Cl)c1C	Pf Dd2 inh 3.2µM
Cc1ccc(C)c(N2CCN(C(=O)c3ccc4[nH]c(C)c(C)c4c3)CC2)c1	none
